What all share (assay): DAPPL (digital affinity profiling via proximity ligation, sequencing); 10 mM Tris-HCl pH 7.5, 50 mM NaCl, 1 mM DTT, 4% glycerol, room temperature, 30 min; GST-TFs on glutathione beads, 16-mer random dsDNA library, 0.1% formaldehyde crosslink after washing; high values mean tight binding
Test [1] deals with T1, FLI1 (Homo sapiens, UniProt Q01543 1-452).
T1 sequence: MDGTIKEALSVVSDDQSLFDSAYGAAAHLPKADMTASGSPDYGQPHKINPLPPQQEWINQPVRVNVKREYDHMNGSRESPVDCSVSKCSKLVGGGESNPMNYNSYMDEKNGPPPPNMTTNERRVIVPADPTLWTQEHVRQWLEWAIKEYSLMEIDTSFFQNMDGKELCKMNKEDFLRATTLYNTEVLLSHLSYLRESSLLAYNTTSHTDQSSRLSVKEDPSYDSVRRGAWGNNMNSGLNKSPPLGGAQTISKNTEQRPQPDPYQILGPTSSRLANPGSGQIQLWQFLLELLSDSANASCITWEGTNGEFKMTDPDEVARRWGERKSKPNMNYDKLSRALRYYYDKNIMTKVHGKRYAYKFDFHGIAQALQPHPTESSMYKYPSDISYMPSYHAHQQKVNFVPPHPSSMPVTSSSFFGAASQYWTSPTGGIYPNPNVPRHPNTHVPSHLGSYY
The conditions noted are these: protein: recombinant; tags: N-terminal GST; dsDNA, one strand shown. An outline of the steps: (§1)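 Beads coated with glutathione captured GST-fused human transcription factors that had been expressed in yeast, and the factors were then given DNA barcodes and pooled with a tag-only sample. The pools were incubated with 200 nmole of a random double-stranded 16-mer DNA library in Tris/NaCl/DTT/glycerol buffer for 30 min at room temperature, washed, crosslinked with 0.1% formaldehyde and proximity-ligated with BsaI/T4 ligase at 37 °C for 1 h. PCR amplification and Illumina NextSeq500 sequencing came last. Binding signal is each hexamer's read frequency for a factor divided by its frequency for the tag-only sample.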

Test [2] has as its target T2, ELK1 (Homo sapiens, UniProt P19419 1-428).
T2 sequence: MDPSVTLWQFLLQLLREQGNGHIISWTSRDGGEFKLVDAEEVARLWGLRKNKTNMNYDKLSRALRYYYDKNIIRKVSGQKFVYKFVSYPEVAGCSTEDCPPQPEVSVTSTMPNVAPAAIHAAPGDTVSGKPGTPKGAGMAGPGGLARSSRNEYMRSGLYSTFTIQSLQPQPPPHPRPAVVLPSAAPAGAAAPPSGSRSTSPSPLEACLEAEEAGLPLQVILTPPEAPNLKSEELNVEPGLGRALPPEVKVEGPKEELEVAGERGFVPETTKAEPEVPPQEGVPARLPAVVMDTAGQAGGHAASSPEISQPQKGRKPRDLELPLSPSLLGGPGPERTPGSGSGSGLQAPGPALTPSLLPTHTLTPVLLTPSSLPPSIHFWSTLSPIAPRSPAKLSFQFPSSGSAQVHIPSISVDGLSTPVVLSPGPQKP
The conditions noted are these: protein: recombinant; tags: N-terminal GST; dsDNA, one strand shown. An outline of the steps:
as §1

For test [3], the target named is T3, GABPA (Homo sapiens, UniProt Q06546 1-454).
T3 sequence: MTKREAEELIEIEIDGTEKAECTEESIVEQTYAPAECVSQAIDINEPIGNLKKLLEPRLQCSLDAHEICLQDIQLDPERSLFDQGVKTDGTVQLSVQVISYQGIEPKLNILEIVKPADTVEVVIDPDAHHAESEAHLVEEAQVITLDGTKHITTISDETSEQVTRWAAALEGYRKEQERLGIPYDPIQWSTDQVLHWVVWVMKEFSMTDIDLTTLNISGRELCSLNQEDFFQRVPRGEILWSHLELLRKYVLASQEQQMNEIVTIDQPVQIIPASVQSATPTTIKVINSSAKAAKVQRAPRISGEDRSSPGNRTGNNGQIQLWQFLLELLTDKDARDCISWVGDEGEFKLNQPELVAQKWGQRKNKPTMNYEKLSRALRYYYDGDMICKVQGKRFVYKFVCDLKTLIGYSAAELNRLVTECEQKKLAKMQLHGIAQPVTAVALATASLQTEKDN
The following applies: protein: recombinant; tags: N-terminal GST; dsDNA, one strand shown. The procedure, abridged:
as §1

The target in test [4] is T4, ERG (Homo sapiens, UniProt P11308 1-479).
T4 sequence: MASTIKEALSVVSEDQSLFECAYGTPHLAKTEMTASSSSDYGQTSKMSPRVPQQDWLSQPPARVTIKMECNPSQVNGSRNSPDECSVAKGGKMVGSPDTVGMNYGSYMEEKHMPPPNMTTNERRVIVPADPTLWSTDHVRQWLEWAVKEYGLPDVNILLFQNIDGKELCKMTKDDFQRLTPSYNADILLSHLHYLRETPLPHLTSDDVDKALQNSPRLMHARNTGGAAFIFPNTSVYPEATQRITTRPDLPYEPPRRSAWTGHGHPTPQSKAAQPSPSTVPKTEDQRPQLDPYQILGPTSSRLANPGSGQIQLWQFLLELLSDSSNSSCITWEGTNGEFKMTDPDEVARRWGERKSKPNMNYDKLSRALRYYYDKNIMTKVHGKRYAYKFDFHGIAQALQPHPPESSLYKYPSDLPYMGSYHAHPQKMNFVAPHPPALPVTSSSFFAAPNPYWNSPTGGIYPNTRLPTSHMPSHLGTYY
The conditions noted are these: protein: recombinant; tags: N-terminal GST; dsDNA, one strand shown. An outline of the steps:
as §1

Test [5] has as its target ELF1 (Homo sapiens, UniProt P32519 1-619). The conditions noted are these: protein: recombinant; tags: N-terminal GST; dsDNA, one strand shown. The procedure, abridged:
as §1

Test [6] addresses SPI1 (Homo sapiens, UniProt P17947 1-270). The conditions noted are these: protein: recombinant; tags: N-terminal GST; dsDNA, one strand shown. An outline of the steps:
as §1

Test [7] concerns the target SPIB (Homo sapiens, UniProt Q01892 1-262). The conditions noted are these: protein: recombinant; tags: N-terminal GST; dsDNA, one strand shown. The procedure, abridged:
as §1

In test [8] the target is T5, ELK3 (Homo sapiens, UniProt P41970 1-407).
T5 sequence: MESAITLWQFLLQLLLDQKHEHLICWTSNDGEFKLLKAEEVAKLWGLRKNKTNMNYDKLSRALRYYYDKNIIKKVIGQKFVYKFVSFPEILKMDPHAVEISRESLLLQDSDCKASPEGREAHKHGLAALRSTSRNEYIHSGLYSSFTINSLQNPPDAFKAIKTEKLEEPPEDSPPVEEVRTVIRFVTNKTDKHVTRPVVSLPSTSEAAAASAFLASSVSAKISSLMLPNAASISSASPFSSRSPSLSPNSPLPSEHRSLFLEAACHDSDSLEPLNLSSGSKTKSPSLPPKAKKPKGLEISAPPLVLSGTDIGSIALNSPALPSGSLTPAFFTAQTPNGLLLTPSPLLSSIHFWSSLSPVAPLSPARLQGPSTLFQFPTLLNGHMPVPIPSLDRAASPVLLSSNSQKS
The following applies: protein: recombinant; tags: N-terminal GST; dsDNA, one strand shown. The procedure, abridged:
as §1

Test [9] deals with T6, FEV (Homo sapiens, UniProt Q99581 1-238).
T6 sequence: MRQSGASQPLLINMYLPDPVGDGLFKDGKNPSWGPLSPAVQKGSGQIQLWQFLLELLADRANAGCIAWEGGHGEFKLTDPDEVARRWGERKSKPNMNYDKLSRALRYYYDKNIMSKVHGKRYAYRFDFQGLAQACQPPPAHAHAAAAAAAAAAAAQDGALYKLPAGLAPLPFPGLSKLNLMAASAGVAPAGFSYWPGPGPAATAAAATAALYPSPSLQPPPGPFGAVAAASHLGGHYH
The conditions noted are these: protein: recombinant; tags: N-terminal GST; dsDNA, one strand shown. The procedure, abridged:
as §1

The target in test [10] is ETV5 (Homo sapiens, UniProt P41161 1-510). The conditions noted are these: protein: recombinant; tags: N-terminal GST; dsDNA, one strand shown. The procedure, abridged:
as §1

In test [11] the target is HSF1 (Homo sapiens, UniProt Q00613 1-529). The following applies: protein: recombinant; tags: N-terminal GST; chain copies: 3; dsDNA, one strand shown. The procedure, abridged: as §1
Test [12] concerns the target T7, SPIC (Homo sapiens, UniProt Q8N5J4 1-248).
T7 sequence: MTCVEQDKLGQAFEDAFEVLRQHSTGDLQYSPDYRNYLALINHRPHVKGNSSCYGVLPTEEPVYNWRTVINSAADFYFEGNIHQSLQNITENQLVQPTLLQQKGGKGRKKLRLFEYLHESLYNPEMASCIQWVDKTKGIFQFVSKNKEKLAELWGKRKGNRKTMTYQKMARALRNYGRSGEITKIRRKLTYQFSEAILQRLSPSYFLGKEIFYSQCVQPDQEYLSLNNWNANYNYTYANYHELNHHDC
The following applies: protein: recombinant; tags: N-terminal GST; dsDNA, one strand shown. An outline of the steps: as §1

The target in test [13] is ELF4 (Homo sapiens, UniProt Q99607 1-663). The conditions noted are these: protein: recombinant; tags: N-terminal GST; dsDNA, one strand shown. An outline of the steps: as §1
The target in test [14] is T8, ELK4 (Homo sapiens, UniProt P28324-2 1-405).
T8 sequence: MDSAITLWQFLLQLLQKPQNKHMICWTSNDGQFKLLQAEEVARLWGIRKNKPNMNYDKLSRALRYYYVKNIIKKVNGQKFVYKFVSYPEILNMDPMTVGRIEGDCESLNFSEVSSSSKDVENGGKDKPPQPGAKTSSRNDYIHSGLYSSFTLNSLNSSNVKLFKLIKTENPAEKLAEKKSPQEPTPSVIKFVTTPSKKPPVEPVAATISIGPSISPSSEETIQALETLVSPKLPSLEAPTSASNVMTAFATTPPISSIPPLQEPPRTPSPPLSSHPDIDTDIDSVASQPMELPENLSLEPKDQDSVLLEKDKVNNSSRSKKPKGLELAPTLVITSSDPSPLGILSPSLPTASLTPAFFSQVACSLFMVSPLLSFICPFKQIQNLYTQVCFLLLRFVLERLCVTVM
The following applies: protein: recombinant; tags: N-terminal GST; dsDNA, one strand shown. The procedure, abridged:
as §1

In test [15] the target is T9, ELF3 (Homo sapiens, UniProt P78545 1-371).
T9 sequence: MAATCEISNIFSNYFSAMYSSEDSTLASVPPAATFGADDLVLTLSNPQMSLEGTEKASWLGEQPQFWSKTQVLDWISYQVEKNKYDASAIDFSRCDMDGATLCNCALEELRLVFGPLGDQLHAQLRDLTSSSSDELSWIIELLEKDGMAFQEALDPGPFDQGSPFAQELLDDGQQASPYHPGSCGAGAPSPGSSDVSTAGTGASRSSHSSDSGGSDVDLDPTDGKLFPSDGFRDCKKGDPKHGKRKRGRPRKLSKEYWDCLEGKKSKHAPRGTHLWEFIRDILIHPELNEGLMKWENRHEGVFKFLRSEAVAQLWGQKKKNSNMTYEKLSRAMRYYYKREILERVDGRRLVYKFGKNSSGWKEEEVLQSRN
The following applies: protein: recombinant; tags: N-terminal GST; dsDNA, one strand shown. The procedure, abridged:
as §1

The target in test [16] is CRX (Homo sapiens, UniProt O43186 1-299). The following applies: protein: recombinant; tags: N-terminal GST; dsDNA, one strand shown. The procedure, abridged: as §1
The target of test [17] is ETV1 (Homo sapiens, UniProt P50549 1-477). The conditions noted are these: protein: recombinant; tags: N-terminal GST; dsDNA, one strand shown. An outline of the steps:
as §1

Chain of ETV1 (P50549 whole entry): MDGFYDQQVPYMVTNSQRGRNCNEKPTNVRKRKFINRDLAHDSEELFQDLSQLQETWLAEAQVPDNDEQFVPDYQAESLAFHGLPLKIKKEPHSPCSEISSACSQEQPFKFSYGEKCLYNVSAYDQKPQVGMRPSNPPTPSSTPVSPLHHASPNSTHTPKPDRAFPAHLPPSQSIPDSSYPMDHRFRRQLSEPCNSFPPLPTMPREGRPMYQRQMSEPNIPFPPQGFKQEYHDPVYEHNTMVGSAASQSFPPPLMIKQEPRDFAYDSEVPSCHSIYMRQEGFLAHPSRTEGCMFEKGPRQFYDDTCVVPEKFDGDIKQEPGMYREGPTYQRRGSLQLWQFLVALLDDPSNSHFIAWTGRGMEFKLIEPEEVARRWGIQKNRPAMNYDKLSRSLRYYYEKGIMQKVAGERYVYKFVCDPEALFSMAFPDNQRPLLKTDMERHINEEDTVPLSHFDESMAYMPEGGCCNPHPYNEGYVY
Chain of SPIB (Q01892 whole entry): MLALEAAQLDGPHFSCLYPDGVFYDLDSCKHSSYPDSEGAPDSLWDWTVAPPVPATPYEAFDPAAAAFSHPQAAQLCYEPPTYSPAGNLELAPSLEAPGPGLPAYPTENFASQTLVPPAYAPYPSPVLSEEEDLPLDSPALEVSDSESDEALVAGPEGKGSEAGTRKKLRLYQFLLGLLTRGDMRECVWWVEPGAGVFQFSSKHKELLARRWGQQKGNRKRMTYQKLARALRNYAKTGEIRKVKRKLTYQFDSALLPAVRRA
Chain of HSF1 (Q00613 whole entry): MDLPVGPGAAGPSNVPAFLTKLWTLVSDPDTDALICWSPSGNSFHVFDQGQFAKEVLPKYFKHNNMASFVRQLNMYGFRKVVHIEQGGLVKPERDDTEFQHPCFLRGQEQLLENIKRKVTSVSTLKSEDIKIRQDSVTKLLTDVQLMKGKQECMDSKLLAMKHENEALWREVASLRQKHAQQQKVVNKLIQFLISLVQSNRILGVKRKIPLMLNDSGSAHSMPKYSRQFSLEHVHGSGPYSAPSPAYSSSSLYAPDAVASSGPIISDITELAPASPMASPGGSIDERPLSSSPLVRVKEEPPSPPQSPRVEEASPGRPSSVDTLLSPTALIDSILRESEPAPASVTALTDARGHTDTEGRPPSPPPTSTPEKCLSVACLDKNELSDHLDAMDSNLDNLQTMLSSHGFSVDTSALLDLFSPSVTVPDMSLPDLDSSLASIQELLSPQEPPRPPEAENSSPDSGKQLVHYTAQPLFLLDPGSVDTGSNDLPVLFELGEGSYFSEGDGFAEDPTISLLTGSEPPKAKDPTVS
Chain of CRX (O43186 whole entry): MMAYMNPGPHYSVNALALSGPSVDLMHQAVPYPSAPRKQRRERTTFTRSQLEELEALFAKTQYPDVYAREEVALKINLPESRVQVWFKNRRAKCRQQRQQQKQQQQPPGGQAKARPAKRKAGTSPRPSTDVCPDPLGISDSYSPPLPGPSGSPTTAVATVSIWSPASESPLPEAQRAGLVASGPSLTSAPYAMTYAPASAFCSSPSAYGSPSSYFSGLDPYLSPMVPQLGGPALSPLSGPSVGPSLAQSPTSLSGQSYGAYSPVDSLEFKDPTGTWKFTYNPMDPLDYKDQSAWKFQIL
Chain of ETV5 (P41161 whole entry): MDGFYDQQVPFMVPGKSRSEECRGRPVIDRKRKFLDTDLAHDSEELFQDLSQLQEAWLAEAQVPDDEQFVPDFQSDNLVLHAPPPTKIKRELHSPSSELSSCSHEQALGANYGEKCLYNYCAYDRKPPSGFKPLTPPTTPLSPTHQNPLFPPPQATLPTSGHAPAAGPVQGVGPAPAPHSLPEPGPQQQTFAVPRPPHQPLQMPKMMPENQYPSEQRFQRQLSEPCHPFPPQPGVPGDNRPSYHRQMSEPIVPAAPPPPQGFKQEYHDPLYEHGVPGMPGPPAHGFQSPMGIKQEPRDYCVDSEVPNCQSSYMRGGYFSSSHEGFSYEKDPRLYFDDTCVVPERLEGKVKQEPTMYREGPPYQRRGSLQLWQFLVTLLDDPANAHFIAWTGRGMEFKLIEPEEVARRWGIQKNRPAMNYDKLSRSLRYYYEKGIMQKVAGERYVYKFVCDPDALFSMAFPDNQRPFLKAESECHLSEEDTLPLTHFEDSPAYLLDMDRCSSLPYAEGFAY
Chain of ELF4 (Q99607 whole entry): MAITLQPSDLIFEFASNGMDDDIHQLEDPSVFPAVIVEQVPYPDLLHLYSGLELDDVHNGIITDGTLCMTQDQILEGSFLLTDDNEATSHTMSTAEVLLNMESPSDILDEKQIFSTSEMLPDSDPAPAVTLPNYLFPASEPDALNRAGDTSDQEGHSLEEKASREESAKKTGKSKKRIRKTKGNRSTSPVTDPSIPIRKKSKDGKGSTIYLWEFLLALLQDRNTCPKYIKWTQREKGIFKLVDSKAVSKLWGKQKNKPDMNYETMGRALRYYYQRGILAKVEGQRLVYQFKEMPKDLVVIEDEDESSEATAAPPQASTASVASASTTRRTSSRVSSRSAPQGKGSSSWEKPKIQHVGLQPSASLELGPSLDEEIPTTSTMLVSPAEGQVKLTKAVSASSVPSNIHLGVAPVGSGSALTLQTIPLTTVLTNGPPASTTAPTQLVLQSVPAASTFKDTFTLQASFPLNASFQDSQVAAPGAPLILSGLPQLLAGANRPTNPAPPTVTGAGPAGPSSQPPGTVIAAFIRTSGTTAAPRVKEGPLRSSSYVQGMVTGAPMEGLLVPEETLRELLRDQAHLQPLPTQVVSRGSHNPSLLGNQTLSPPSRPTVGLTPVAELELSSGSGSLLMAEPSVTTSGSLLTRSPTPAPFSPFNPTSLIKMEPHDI
Chain of ELF1 (P32519 whole entry): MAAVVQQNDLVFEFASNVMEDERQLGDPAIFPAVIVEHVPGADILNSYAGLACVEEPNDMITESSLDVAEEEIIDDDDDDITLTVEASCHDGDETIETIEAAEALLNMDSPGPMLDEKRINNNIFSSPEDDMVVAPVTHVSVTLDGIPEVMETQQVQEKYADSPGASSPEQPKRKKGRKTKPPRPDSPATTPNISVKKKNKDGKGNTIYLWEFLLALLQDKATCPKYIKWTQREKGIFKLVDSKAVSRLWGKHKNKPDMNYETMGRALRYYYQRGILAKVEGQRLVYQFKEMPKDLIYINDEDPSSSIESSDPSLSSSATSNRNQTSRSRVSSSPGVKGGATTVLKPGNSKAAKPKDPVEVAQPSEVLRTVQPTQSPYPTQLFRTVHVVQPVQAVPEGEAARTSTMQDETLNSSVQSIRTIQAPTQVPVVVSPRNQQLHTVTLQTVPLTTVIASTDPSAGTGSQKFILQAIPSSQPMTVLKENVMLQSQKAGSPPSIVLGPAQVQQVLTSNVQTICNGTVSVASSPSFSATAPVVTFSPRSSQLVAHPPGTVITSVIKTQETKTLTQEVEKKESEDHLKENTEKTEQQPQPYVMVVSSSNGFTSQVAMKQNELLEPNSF

As to CGATCA, the binding signal in test [1] is 1.15 fold enrichment (6-mer frequency, TF over GST control); in test [2] it was 1.13 fold enrichment (6-mer frequency, TF over GST control); in test [3], 1.15 fold enrichment (6-mer frequency, TF over GST control); in test [4], 1.07 fold enrichment (6-mer frequency, TF over GST control); in [5], 1.2 fold enrichment (6-mer frequency, TF over GST control); in [6], 1.02 fold enrichment (6-mer frequency, TF over GST control). Besides, the binding signal was 1.06 fold enrichment (6-mer frequency, TF over GST control) in test [7]; 1.23 fold enrichment (6-mer frequency, TF over GST control) in [8]; 1.04 fold enrichment (6-mer frequency, TF over GST control) in [9]; 1.03 fold enrichment (6-mer frequency, TF over GST control) in [10]; 1.22 fold enrichment (6-mer frequency, TF over GST control) in test [11]; 1.06 fold enrichment (6-mer frequency, TF over GST control) in test [12]. Besides, the binding signal in test [13] is 1.06 fold enrichment (6-mer frequency, TF over GST control); in test [14], 1.07 fold enrichment (6-mer frequency, TF over GST control); in test [15], 1.07 fold enrichment (6-mer frequency, TF over GST control); in test [16] it was 1.16 fold enrichment (6-mer frequency, TF over GST control); in [17], 1.04 fold enrichment (6-mer frequency, TF over GST control).

The values are drawn from paper PMC7862700, “An all-to-all approach to the identification of sequence-specific readers for epigenetic DNA modifications on cytosine”.
